For 112 compounds, INHIBITION results are on record in ChEMBL document CHEMBL4513216, “Probing the Open Global Health Chemical Diversity Library for Multistage-Active Starting Points for Next-Generation Antimalarials” (ACS Infect Dis, 2020).

SMILES strings stand for the structures. About 2,700 (4%) of roughly 68,000 compounds showed an effect of 50% or more. This excerpt belongs to a sample that is enriched for strong results.

The test system of the assay is Plasmodium berghei. Kind of assay: Screen against P. berghei liver stage (PbLuc), transformed with Luciferase, at 2uM. To be noted: tested at 2 uM. The assay is classed as functional, HepG2.
Regarding `CCCS(=O)(=O)N1C[C@H]2CC[C@@H](C1)N(Cc1cscn1)C2=O`, the INHIBITION is listed as 36.28%.
The value for `COCc1cc(N(C)CCC(O)c2ccccc2)n2nccc2n1` (configuration not stated) was 45.87%.
As to `COc1ccc(OC)c(C2c3c(n[nH]c3C)N=C3COC(=O)C32)c1` (configuration not stated), the INHIBITION is given as 26.14%.
With `CC(NC(=O)c1ccsc1)c1ccc2c(c1)NC(=O)CO2` (configuration not stated), the INHIBITION was -34.61%.
The value for `CC(C)C(=O)NC1COC2(CCN(C(=O)c3cccnc3)CC2)C1` (configuration not stated) was 9.53%; that for `CCN1CCN(c2ccc(CNC(=O)c3ccc(Cl)o3)cn2)CC1` was 66.93%; that for `Cc1ocnc1C(=O)N1CCCC1c1ccc(C(=O)N2CCSCC2)s1` (configuration not stated) was 9.31%.
`C=C(C)CNC1CCCN(Cc2noc(C3CC3)n2)C1` (configuration not stated): the INHIBITION is on record as -36.58%.
The value for `c1cc(CNCc2ccnc(N3CCOCC3)c2)c2c(c1)OCCO2` was 1.22%; that for `Clc1ccccc1C1(c2ccnc(C3CCCC3)n2)CCNCC1` was 11.94%; that for `CCN(CCC1CCN(C(=O)NCc2nncn2CC)CC1)CC1CC1` was 56.4%.
The value for `CC(C)NC(=O)CCCn1cnc2ccccc2c1=O` was 35.43%.
The same measure for `Cc1occc1C(=O)N1CCC2(CCN(Cc3nccs3)C2)CC1`: -6.15%.
On to `Cc1nccc([C@@H]2C[C@@H]3CCN(S(C)(=O)=O)C[C@H]3O2)n1`, for which the INHIBITION is 26.65%.
The value for `N#CCCN(c1ccccc1)S(=O)(=O)CC1CCCCO1` (configuration not stated) was 16.87%; that for `CNc1nc2cn(Cc3ccc(Cl)cc3)c(=O)c-2c[nH]1` was 16.38%.
The value for `CC(Cn1cccn1)C(=O)N1CCC(Nc2cccnn2)CC1` (configuration not stated) was 57.23%.
The same measure for `CN1CCN(C[C@@H]2CN(C(=O)NCC3CCCCC3)C[C@@H]2CO)CC1`: -26.04%; for `CC(C)CCN1CC2(CCCN(C(=O)CNC(=O)N(C)C)C2)CCC1=O` (configuration not stated): 58.03%; for `CCNC(=O)CCC(=O)NC(C)Cc1ccccc1Br` (configuration not stated): -3.87%.
Regarding `NCC1[C@H]2CN(Cc3ccccc3)C[C@@H]12` (some centres not stated), the INHIBITION came out at 55.7%.
The value for `CCOC(C)C(=O)NCCNS(C)(=O)=O` (configuration not stated) was 8.41%.
The value for `COc1cc(NCc2ncc[nH]2)ccc1Br` was 44.23%; that for `CCCc1nnc(NC(=O)N2CCCC2c2ccncc2)s1` (configuration not stated) was -24.78%.
The same measure for `CC(CS(C)(=O)=O)N(C(=O)Nc1ccc(F)cc1F)C1CC1` (configuration not stated): -3.43%; for `Cc1ccc2nc(C3CCCN3Cc3nnc(C)s3)[nH]c2c1` (configuration not stated): 78.16%; for `CN1CCN(C(=O)c2n[nH]c3c2CN(C2CCOCC2)CC3)CC1`: 36.44%.
`Cc1nc(-c2ccsc2)ccc1C(=O)NC(C)CN1CCOCC1` (configuration not stated): the INHIBITION is reported as 50.75%.
The same measure for `CN(Cc1ccccc1)C(=O)c1nc(S(C)(=O)=O)n2ccccc12`: 3.9%; for `Cc1nn(C)c(Cl)c1C1CCCN1CC(=O)NCc1ccco1` (configuration not stated): 33.61%.
The same measure for `Cc1cccc(CN2CCCCC23CCNC3)n1` (configuration not stated): 22.16%.
`CSc1nccc(N2CCC3(CCCN(CCc4ccccc4)C3)C2)n1` (configuration not stated): the INHIBITION worked out at -31.44%.
The value for `CS(=O)(=O)Nc1cccc(C(=O)Nc2ccc3c(c2)C(=O)NC3)c1` was -7.99%; that for `COc1ccnc(N2C[C@H]3CC[C@@H](C2)N(CC2CCC2)C3=O)n1` was -24.7%; that for `Cc1cc(C(C)NC(=O)c2ccc(O)nc2)c(C)o1` (configuration not stated) was 56.96%.
The same measure for `CCCc1nc(C)cc(NCc2ccc(S(N)(=O)=O)cc2)n1`: -16%; for `Cc1n[nH]c(C)c1CNC(=O)CSCc1ccccc1Cl`: 37.77%.
The value for `COc1ccc(F)cc1-n1cnc(CCNC(C)=O)c1` was 45.82%; that for `NC(=O)COc1ccc(C(=O)N2CCCC(n3ccnc3)C2)cc1` (configuration not stated) was -10.05%; that for `CCO[C@H]1COC[C@@H]1NC(=O)c1c[nH]nc1C1CCCCC1` was -73.93%.
For the compound `COCc1cc(N(CC(F)F)C2CC2)n2ncnc2n1`, the INHIBITION was 3.59%.
The same measure for `Cc1ccc(CN2CCCC23Cc2ccccc2CNC3=O)cc1` (configuration not stated): -14.74%.
The value for `OCCn1nccc1C1CCN(CCOc2cccc(F)c2)CC1` was 53.98%; that for `CN(Cc1noc(C2CC2)n1)C1CCN(CCc2cnn(C)c2)C1` (configuration not stated) was 64.87%; that for `CCc1ncc(C(=O)N2CCCC2Cn2cccn2)s1` (configuration not stated) was 17.31%.
With `CS(=O)(=O)c1ccc(O[C@H]2COCCN(Cc3ccncc3)C2)cc1`, the INHIBITION amounted to 50.91%.
For `CCCc1cc(NCCC2CCCOC2)n2nccc2n1` (configuration not stated), the INHIBITION was 50.41%.
The same measure for `O=C(C[C@@H]1COC[C@H]2CN(C(=O)c3cccnc3)C[C@@H]12)N1CCOCC1`: 22.89%; for `Cc1cc(NC(=O)NC2CCN(C(C)C)CC2)c2ncccc2c1`: -40.76%.
The same measure for `C=C(C)CN1CCC(NC(=O)c2scnc2C)CC1`: -7.13%; for `Cc1nn(C)c(Cl)c1CNCc1ccc(OCC(N)=O)cc1`: -5.1%.
The same measure for `Cc1nnc([C@@H]2C[C@H]3CN(C(=O)c4c(C)noc4C)C[C@H]3O2)[nH]1`: 38.2%; for `CN(C)C(=O)CN1CCC2(CCN(C(=O)N3CCCC3)CC2)C1=O`: -4.75%.
For the compound `O=C(Nc1cccc(CNCc2ccsc2)c1)C1CC1`, the INHIBITION was determined as 30.92%.
In the case of `CC(C)c1nc(CSc2nnc(-c3cccs3)n2CC(N)=O)no1`, the INHIBITION is listed as 51.4%.
`CC(NC(=O)c1cccnc1N(C)C)c1ccccc1Br` (configuration not stated): the INHIBITION amounted to 20.32%.
The value for `CC(C)N1CCN(C(=O)Cc2csc(-c3ccco3)n2)CC1` was 28.18%; that for `Cc1ccc(C(=O)N2CCC3(CC2)CN(c2ccccn2)CCO3)cc1` was 56.71%; that for `CC(=O)N1CCC(C(=O)N2CCOC(CC3CCCCC3)C2)CC1` (configuration not stated) was 38.49%.
The value for `CCC(=O)N1CCCC(C(=O)c2cnn(-c3ccc(F)cc3)c2N)C1` (configuration not stated) was -4.78%.
The same measure for `c1cnn(CC2CN(CCc3ccncc3)CCO2)c1` (configuration not stated): 17.11%.
As to `O=C1C[C@@H]2CC[C@H](CN1)N2C(=O)CCCc1ccc(Cl)cc1`, the INHIBITION is recorded as -29.06%.
The value for `Cc1ncsc1CCC(=O)NC1CCN(Cc2cccs2)CC1` was 26.93%; that for `O=C(NCc1ccncc1)C1CN(c2nc3ccccc3s2)CCN1` (configuration not stated) was 11.67%.
The value for `O=C(NCCCc1nc(=O)[nH][nH]1)c1ccc(Cl)cn1` was 43.28%; that for `COc1ccc(C(=O)N2CCN(c3cc(CCN)nc(C)n3)CC2)cc1` was -10.41%.
The same measure for `CN(CC(=O)Nc1cccnc1)CC1CCCN1c1cccnn1` (configuration not stated): 45.48%.
As to `Cc1nccn1C1CCCN(C(=O)c2cc3ccccc3[nH]2)C1` (configuration not stated), the INHIBITION was -43.41%.
As to `CC(=O)c1ccccc1-c1cc(C(=O)O)cc(S(=O)(=O)NC(C)C)c1`, the INHIBITION is reported as 17.48%.
The value for `CCN(Cc1ccncc1)C1CCCN(Cc2ccc(F)cc2OC)C1` (configuration not stated) was 51.42%; that for `CCn1c(=O)nc(N)c2c(-c3ccc(OC)cc3)csc21` was -37.19%.
The same measure for `CC(c1ccc(S(N)(=O)=O)cc1)N(C)C(=O)c1ccccc1I` (configuration not stated): -28.49%; for `N#Cc1ccc(C(=O)N2CCC(Oc3ccc(C#N)cn3)CC2)cc1`: 20.49%; for `Cc1nc(O)c2nnn(C[C@H]3CCCN3C(=O)c3ccccc3C)c2n1`: 83.57%.
The same measure for `Cn1nc2c(cc1=O)CN(CCOc1ccccc1C#N)CC2`: -45.4%; for `O=C(NCC(F)(F)F)C1CSCN1S(=O)(=O)c1ccccc1F` (configuration not stated): 14.06%.
As to `Cc1nnc(CN(Cc2ccc(Cl)c(Cl)c2)C2CC2)o1`, the INHIBITION was determined as 50.59%.
On to `O=C(c1ccccn1)N1C[C@H]2CC[C@@H](C1)N(C(=O)CCc1cccs1)C2`, for which the INHIBITION was -89.49%.
The value for `CC(C)OCCNC1(c2ccc(Cl)cc2)CCOCC1` was -17.01%; that for `Cc1cnccc1CN(C)Cc1c[nH]nc1-c1ccc(F)cc1F` was 51.39%; that for `N[C@H]1CN(C(=O)Cc2ccc(CO)cc2)C[C@@H]1C1CC1` was 39.97%.
The value for `Cc1cccc(N(C)Cc2cc(=O)n3oc(C)cc3n2)c1` was 4.91%.
The value for `COc1nn(C)c2c1CCCN(S(=O)(=O)c1cccc(C)c1)C2` was 23.43%; that for `Fc1cccnc1O[C@@H]1CN(Cc2ccco2)[C@@H]2CCCO[C@@H]21` was -8.22%.
With `Cc1ccc(CN2CCN(c3ncccc3Cl)CC2CCO)cc1` (configuration not stated), the INHIBITION was found to be -87.47%.
The same measure for `Cc1ccc(OCCN(C)S(=O)(=O)c2cnn(C)c2)cc1`: 31.54%.
The value for `CC(=O)N1CCC2(C1)CN(S(=O)(=O)c1ccccc1)C2` was 56.76%; that for `CC(NCc1ccncc1)c1cc(F)ccc1N1CCN(C)CC1` (configuration not stated) was 24.88%; that for `CN(C)CC(=O)N1CC2(CCN(S(=O)(=O)c3ccccc3)C2)C1` was 39.51%.
The same measure for `COc1ccc(C(C)NCc2c[nH]nc2C)cc1Br` (configuration not stated): -8.5%.
With `COc1c(C2CCCN2C(=O)c2cnc[nH]2)c(C)nn1C` (configuration not stated), the INHIBITION was -7.41%.
The value for `Cc1ccc(CN2CCCC(c3cncc(C)n3)C2)cn1` (configuration not stated) was -0.15%; that for `O=C(Cc1ccccn1)N1CCN(CC2CC2)c2ncccc2C1` was 16.87%.
With `c1ccc(C2CCCN2Cc2nc(-c3cnccn3)no2)nc1` (configuration not stated), the INHIBITION is reported as -5.19%.
The value for `CCN(CC)C(=O)CCc1c(C)nc2cc(O)nn2c1C` was 18.97%; that for `Cn1c(CO)cnc1SC1CCCN(c2ccccc2F)C1=O` (configuration not stated) was 15.82%.
On to `Cc1nn(Cn2ccc(C(=O)N3CCCCCC3)n2)c(C)c1Cl`, for which the INHIBITION is 7.68%.
Regarding `COCCC(=O)N1CC[C@@H](N(C)C)[C@@H]1Cc1ccccc1`, the INHIBITION stood at 2.71%.
The value for `O=C(C1CCCCC1)N1C[C@@H]2CCN(c3cnccn3)C[C@@H]2C1` was 50.17%; that for `Cn1ccc(C(=O)N2C[C@@H]3CN(CC4CC4)CCO[C@@H]3C2)n1` was 42.79%; that for `Cc1ccc(NC2CCN(C(=O)Cc3ccc(C)s3)CC2)nn1` was -19.35%.
`CCC(NCc1ccccc1)c1ccccc1OCC(=O)NC` (configuration not stated): the INHIBITION is -3.09%.
The value for `Cc1cc(NC(=O)N(CCC#N)CCCN(C)C)ccc1F` was -11.32%.
The value for `CC(C)NC(=O)CC1COC2(CCN(Cc3ccco3)CC2)C1` (configuration not stated) was 43.58%; that for `c1ccc2oc(N3CCCC4(CCOC4)C3)nc2c1` (configuration not stated) was -14.46%; that for `CCCSc1ccccc1NC(=O)N1CCN(C(=O)c2ccc[nH]2)CC1` was 65.76%.
The value for `Cc1cc(F)c(S(=O)(=O)N(C)CCn2cccn2)cc1F` was 50.03%.
For `O=C(NCCNc1ncccn1)NCc1cccc(OC(F)F)c1`, the INHIBITION was found to be -35.22%.
The same measure for `Cc1nc(C)c(C(=O)N2CCCc3c(F)cccc32)o1`: 54.77%; for `O=C(NCC1OCCc2cn(CC3CCOCC3)nc21)c1ccncc1` (configuration not stated): 56.71%; for `CCCc1nc(N2CCCN(c3ncccn3)CC2)c2cnn(C)c2n1`: 17.73%.
The value for `CCc1nc(CN2CCCN(C(=O)c3ccccc3)CC2)cs1` was -10.44%.
